An excerpt weighted towards active compounds, which were near 4% of everything screened.
Mtb UGM inh: M. tuberculosis UGM enzyme inhibitors, primary screen, biochemical, fluorescence polarization, single point; 320,000 compounds, 0.06% hits; UDP-galactopyranose mutase (Mycobacterium tuberculosis (strain ATCC 25618 / H37Rv)), …; purified UGM, fluorescence polarization probe displacement; AID 504406, 2011; inhibition, % at 10 µM; in the data active = inhibition above about 10%, passing the limit was not always enough
Target sequence (P9WIQ1 whole entry, looked up): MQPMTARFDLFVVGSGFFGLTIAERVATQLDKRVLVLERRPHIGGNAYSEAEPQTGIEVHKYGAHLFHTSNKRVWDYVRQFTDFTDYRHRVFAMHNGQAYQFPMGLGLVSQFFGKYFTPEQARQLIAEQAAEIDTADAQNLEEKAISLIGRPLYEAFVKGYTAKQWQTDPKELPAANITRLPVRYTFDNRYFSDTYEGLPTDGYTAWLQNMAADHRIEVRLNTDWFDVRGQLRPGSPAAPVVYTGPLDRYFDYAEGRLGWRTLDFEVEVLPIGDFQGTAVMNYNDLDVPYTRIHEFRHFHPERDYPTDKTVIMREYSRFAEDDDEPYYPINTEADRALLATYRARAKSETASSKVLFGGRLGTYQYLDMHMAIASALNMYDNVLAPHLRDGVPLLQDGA
Rv3671c protease: Rv3671c serine protease inhibitors, primary screen, biochemical, fluorescence polarization, M. tuberculosis H37Rv; P9WHR9; 320,000 compounds, 0.048% hits; inhibition, % at 5.96 µM; in the data active = inhibition above about 38%;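 also: extracellular domain of Rv3671c used as enzyme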
Mtb bLac sens: beta-lactam sensitization of Mtb H37Rv, H37Rv | 330,000 compounds, 0.27% hits | M. tuberculosis H37Rv growth with meropenem, percent inhibition | AID 434955, 2010 | inhibition, % at 25 µM; call rule not given here;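 also: growth measured after seven days incubation then overnight dye step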
GDH-TPI inh: GDH-TPI coupling enzyme inhibitors, primary screen, artefact control for M. tuberculosis FBA inhibitor project, biochemical, absorbance, full deck | GDH-TPI coupled enzyme counterscreen, NADH absorbance | inhibition, % at 4.8 µM | 360,000 compounds, 1.2% hits | AID 588335, 2011; in the data active = inhibition above about 30%
Mtb FBA inh: Mtb FBA enzyme inhibitors, primary screen, biochemical, fluorescence, strain H37Rv | Fructose-bisphosphate aldolase (Mycobacterium tuberculosis (strain ATCC 25618 / H37Rv)), … | purified M. tuberculosis FBA, fluorescence read-out | inhibition, % at 1 µM | 360,000 compounds, 2.3% hits; in the data active = inhibition above about 27%
RecA intein inh: Mtb RecA intein splicing inhibitors, primary screen, biochemical, fluorescence, HTS. Protein RecA (Mycobacterium tuberculosis (strain ATCC 25618 / H37Rv)), P9WHJ3. cell-free RecA intein splicing. inhibition, % (test concentration not listed). 290,000 compounds, 0.75% hits; in the data active = inhibition above about 30%
Hits are given with their value.

What do the screens show for `O=C(Cn1ncc2c3ccccc3n(Cc3cccc(Cl)c3)c2c1=O)NCc1ccccn1`?
Mtb UGM inh: inactive; Rv3671c protease: inactive; Mtb bLac sens: inactive; GDH-TPI inh: inactive; Mtb FBA inh: inactive; RecA intein inh: inactive

How did CS/C(=C(/C#N)S(=O)(=O)c1ccc(Cl)cc1)N1CCOCC1 do in these assays?
Mtb UGM inh: inactive; Rv3671c protease: inactive; Mtb bLac sens: inactive; GDH-TPI inh: inactive; Mtb FBA inh: inactive; RecA intein inh: inactive

What do the screens show for `CCCC(NC(=O)COc1cc2c(c3oc(=O)cc(C)c13)CCC(C)(C)O2)C(=O)O` (centres undefined)?
Mtb UGM inh: inactive; Rv3671c protease: inactive; Mtb bLac sens: inactive; GDH-TPI inh: inactive; Mtb FBA inh: 128; RecA intein inh: inactive

Results for Cc1ccc2c(COC(=O)CC3Sc4ccccc4NC3=O)cc(=O)oc2c1C (centres undefined) ?
Mtb UGM inh: inactive; Rv3671c protease: inactive; Mtb bLac sens: inactive; GDH-TPI inh: inactive; Mtb FBA inh: inactive; RecA intein inh: inactive

What do the screens show for `Cc1cc2cc(CCNS(C)(=O)=O)c(=O)[nH]c2cc1C`?
Mtb UGM inh: inactive; Rv3671c protease: inactive; Mtb bLac sens: inactive; GDH-TPI inh: inactive; Mtb FBA inh: inactive; RecA intein inh: inactive

What do the screens show for `O=c1cc(-c2ccc(O)cc2)oc2c(-c3c(O)cc(O)c4c(=O)cc(-c5ccc(O)cc5)oc34)c(O)cc(O)c12`?
Rv3671c protease: inactive; Mtb bLac sens: inactive; GDH-TPI inh: 35.3; Mtb FBA inh: inactive

How did CCc1ccc(C(=O)NNC(=S)Nc2ccc(S(N)(=O)=O)cc2)s1 do in these assays?
Mtb UGM inh: inactive; Rv3671c protease: inactive; Mtb bLac sens: inactive; GDH-TPI inh: inactive; Mtb FBA inh: inactive; RecA intein inh: 63

Results for Cc1cc(OC(C)C(=O)NCCCN2CCCC2=O)c2c(C)c(C)c(=O)oc2c1 (centres undefined) ?
Mtb UGM inh: inactive; Rv3671c protease: inactive; Mtb bLac sens: inactive; GDH-TPI inh: inactive; Mtb FBA inh: 112.3; RecA intein inh: inactive

Results for CC(c1ccccc1)N1CCn2c(nc3cc(NS(C)(=O)=O)ccc32)C1 (centres undefined) ?
Mtb UGM inh: inactive; Rv3671c protease: inactive; Mtb bLac sens: inactive; GDH-TPI inh: inactive; Mtb FBA inh: inactive; RecA intein inh: inactive

What do the screens show for `Cc1coc2cc3oc(=O)c(CC(=O)N4C[C@H]5C[C@@H](C4)c4cccc(=O)n4C5)c(C)c3cc12`?
Mtb UGM inh: inactive; Rv3671c protease: inactive; Mtb bLac sens: inactive; GDH-TPI inh: inactive; Mtb FBA inh: inactive; RecA intein inh: inactive

How did Cc1cccn2c(=O)c3cc(C(=O)NCC4CCCO4)c(=N)n(Cc4cccnc4)c3nc12 (centres undefined) do in these assays?
Mtb UGM inh: inactive; Rv3671c protease: inactive; Mtb bLac sens: inactive; GDH-TPI inh: inactive; Mtb FBA inh: active

Results for O=c1[nH]nc(Sc2ncnc3sccc23)n1CCc1ccccc1 ?
Mtb UGM inh: inactive; Rv3671c protease: inactive; Mtb bLac sens: inactive; GDH-TPI inh: inactive; Mtb FBA inh: inactive; RecA intein inh: 31

Results for CNS(=O)(=O)c1cccc(C(=O)OCC(=O)Nc2ccc(-c3nc4ccc(C)cc4s3)cc2)c1 ?
Mtb UGM inh: inactive; Rv3671c protease: inactive; Mtb bLac sens: inactive; GDH-TPI inh: inactive; Mtb FBA inh: 29; RecA intein inh: inactive

How did CN(C)c1ccc(/C=N/n2c(-c3ccccc3Br)n[nH]c2=S)cc1 do in these assays?
Mtb UGM inh: inactive; Rv3671c protease: inactive; Mtb bLac sens: inactive; GDH-TPI inh: 53.7; Mtb FBA inh: inactive; RecA intein inh: inactive

What do the screens show for `COc1cccc(OC)c1OCCOCCN1CCN(C)CC1`?
Mtb UGM inh: inactive; Rv3671c protease: inactive; Mtb bLac sens: inactive; GDH-TPI inh: inactive; Mtb FBA inh: inactive; RecA intein inh: inactive

How did O=C(c1cccn2c(=O)c3ccccc3nc12)N1CCC2(CC1)OCCO2 do in these assays?
Mtb UGM inh: inactive; Rv3671c protease: inactive; Mtb bLac sens: inactive; GDH-TPI inh: inactive; Mtb FBA inh: inactive; RecA intein inh: inactive

How did CCCn1nnnc1SCC(=O)N1CCOCC1 do in these assays?
Mtb UGM inh: inactive; Rv3671c protease: inactive; Mtb bLac sens: inactive; GDH-TPI inh: inactive; Mtb FBA inh: inactive; RecA intein inh: inactive

How did N=C1c2c(cc(=O)n3c2[nH]c2ccccc23)CN1CCN1CCOCC1 do in these assays?
Mtb UGM inh: inactive; Rv3671c protease: inactive; Mtb bLac sens: inactive; GDH-TPI inh: inactive; Mtb FBA inh: active; RecA intein inh: inactive

Results for Cc1cc(OC(=O)c2cc([N+](=O)[O-])ccc2Cl)c([N+](=O)[O-])c(=O)[nH]1 ?
Mtb UGM inh: inactive; Rv3671c protease: inactive; Mtb bLac sens: inactive; GDH-TPI inh: inactive; Mtb FBA inh: inactive; RecA intein inh: inactive

What do the screens show for `N#C/C(=C\Nc1ccc2c(c1)OCCO2)C(=O)NCc1ccco1`?
Mtb UGM inh: inactive; Rv3671c protease: inactive; Mtb bLac sens: inactive; GDH-TPI inh: 44; Mtb FBA inh: inactive; RecA intein inh: inactive

Results for Cc1ccc(C(=O)N(CC(=O)NC2CCCC2)c2ccccc2C)s1 ?
Mtb UGM inh: inactive; Rv3671c protease: inactive; Mtb bLac sens: inactive; GDH-TPI inh: inactive; Mtb FBA inh: inactive; RecA intein inh: inactive

What do the screens show for `CCOC(=O)Cc1c(Cl)c2ccccc2[nH]c1=O`?
Mtb UGM inh: inactive; Rv3671c protease: inactive; Mtb bLac sens: inactive; GDH-TPI inh: inactive; Mtb FBA inh: inactive; RecA intein inh: inactive

Results for CCOc1cc2[nH]c(=S)n(CCOC)c(=O)c2cc1OCC ?
Mtb UGM inh: inactive; Rv3671c protease: inactive; Mtb bLac sens: inactive; GDH-TPI inh: 33; Mtb FBA inh: inactive; RecA intein inh: inactive

What do the screens show for `CCN1C(=O)/C(=C\N(C)C)c2ccccc21`?
Mtb UGM inh: inactive; Rv3671c protease: inactive; Mtb bLac sens: inactive; GDH-TPI inh: 32.2; Mtb FBA inh: inactive; RecA intein inh: inactive

What do the screens show for `O=C(CSc1nc(-c2ccco2)cc(C(F)(F)F)n1)Nc1cccnc1`?
Mtb UGM inh: inactive; Rv3671c protease: inactive; Mtb bLac sens: inactive; GDH-TPI inh: 32; Mtb FBA inh: inactive; RecA intein inh: inactive

Results for CCOC(=O)CSc1nc(C)c2cc(C)c(C)cc2n1 ?
Mtb UGM inh: inactive; Rv3671c protease: inactive; Mtb bLac sens: inactive; GDH-TPI inh: inactive; Mtb FBA inh: inactive; RecA intein inh: inactive

Results for CCCCn1c(O)c(/C=N/NC(=O)c2ccncc2)c(=O)[nH]c1=O ?
Mtb UGM inh: inactive; Rv3671c protease: inactive; Mtb bLac sens: inactive; GDH-TPI inh: 46; Mtb FBA inh: inactive; RecA intein inh: inactive

What do the screens show for `O=C(N/N=C/c1c(F)cccc1Cl)C1CC1`?
Mtb UGM inh: inactive; Rv3671c protease: inactive; Mtb bLac sens: inactive; GDH-TPI inh: inactive; Mtb FBA inh: inactive; RecA intein inh: inactive

Results for N#Cc1cccnc1N1CCN(C(=O)c2cccs2)CC1 ?
Mtb UGM inh: inactive; Mtb bLac sens: inactive; GDH-TPI inh: inactive; Mtb FBA inh: inactive; RecA intein inh: inactive

Source: PubChem (several laboratories)
